Test [1] can be described thus: Cytotoxicity counterscreen for NFkB agonists and antagonists (AID 624476). Further: on the % scale 0 is the no-effect control and ±100 the full control effect.
Test [2] is described as follows: qHTS Assay for Identification of Small Molecule Agonists for NFkB Signaling Pathway. (AID 624478).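 Further: compounds tested together with TNF alpha at its EC50 of 10 pM; 0% is about no effect.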 In outline:
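Activators were sought in reporter cells stimulated at the TNF alpha EC50 (10 pM final). Compound and cytokine were co-incubated 5 hours at 37 C before beta-lactamase substrate detection by dual-emission fluorescence.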

The nature of test [3]: qHTS Assay for Identification of Small Molecule Antagonists for NFkB Signaling Pathway. (AID 624479; calls by dose curve;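 further: pathway stimulated with TNF alpha; on the % scale 0 is the no-effect control and ±100 the full control effect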). (Quantitative high-throughput screening tests each substance at several concentrations.)
A short description of test [4]: Cell Proliferation Assay against the TMD8 Cell Line (AID 651645).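 Further: cells exposed to compound for 48 h before reading.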 As to conditions: TMD8 DLBCL cell line proliferation/viability; at 46.1 µM (top of the series) unless noted. In short, it runs like this:
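TMD8 ABC DLBCL cells, 500 per well in phenol red-free RPMI with 5% FBS, were treated with compound by pin transfer and incubated 48 hours at 37C, 5% CO2. Viability was read by CellTiter-Glo luminescence, normalised to DMSO (100%) and 9.2 uM bortezomib (0%).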

The nature of test [5]: Cell Proliferation Assay against the HBL1 Cell Line (AID 651646).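 Further: cells exposed to compound for 48 h before reading.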 To be noted: HBL1 DLBCL cells; at 46.1 µM (top of the series) unless noted. In outline: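 CellTiter-Glo luminescence after 48 h compound exposure at 37C gives percent activity, with DMSO as 100% and 9.2 uM bortezomib final as 0%. Cells: 500 log-phase HBL1 per well, RPMI plus 5% FBS.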
A short description of test [6]: Cell Proliferation Assay against the TMD8 Cell Line (Caspase readout at 16 hrs) (AID 651712). In short, it runs like this:
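Caspase-Glo luminescence measured apoptosis after a 16 h, 37 C compound exposure of TMD8 cells (500 cells/well, 5% FBS RPMI). DMSO set 0% and bortezomib at 9.2 uM final set 100% activity.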

Test [7] can be described thus: Cell Proliferation Assay against the TMD8 Cell Line (Caspase readout at 8 hrs) (AID 651713).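 Further: 0% = DMSO and 100% = 9.2 µM bortezomib caspase signal.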 In short, it runs like this: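 Caspase 3/7 activation in ABC DLBCL TMD8 cells is measured by luminescence after an 8 h compound exposure at 37C. Relative light units are scaled between DMSO (0%) and 9.2 uM final bortezomib (100%).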

Structures are written as SMILES. Results filed as inconclusive are left out. The source made the active and inactive calls. Unless noted, the call rests on the fitted dose curve; in most records, active means well fitted curve in the direction sought with a large enough effect; inconclusive means small, poorly fitted or top-dose-only effect, or another doubt; inactive means no such curve, though single readings can be large; an effect the other way counts as inactive or inconclusive.

As to `CCOc1cc(C(=O)Nc2ccc(Cl)c(-c3nc4ccccc4[nH]3)c2)cc(OCC)c1OCC`, the Potency entry in test [1], in test [3] and in test [6] was “inactive” each time. In addition, the molecule was called inactive in test [2]. The viability (% of control) in test [4] stood at 69.8%. The viability, percent of control in test [5] came to 85.2%.

`O=C1[C@H](Cc2ccc(O)cc2)N2C(=O)CCN(C(=O)NCc3ccccc3)[C@H]2CN1Cc1cccc2ccccc12`: the Potency result in test [1] and in test [3] was “inactive” each time. For the same molecule, the molecule was classed as inactive in test [2]. In addition, the viability (% of control) in test [4] was 27.3%. Moreover, the viability, percent of control in test [5] is 32.2%.

As to `CC1(C)SCCN(S(=O)(=O)c2ccc(OCC#CCO)cc2)[C@@H]1C(=O)NO`, the Potency result in test [1], in test [3] and in test [6] was “inactive” throughout. Besides, in test [2], the molecule was called inactive. Also, the viability (% of control) in test [4] was 84.4%. The viability, percent of control in test [5] amounted to 97.2%.

For the molecule `Cc1n[nH]c(C)c1Cc1sc2c(c1C(=O)N1C[C@H](O)CO1)c(=O)n(C)c(=O)n2CC(C)C`, the Potency result in test [1], in test [3] and in test [6] was “inactive” each time. In addition, in test [2], the outcome was inactive. Also, the viability (% of control) in test [4] was 68.3%. Further, the viability, percent of control in test [5] came to 76%.

Turning to `O=c1ncn2nc(Sc3ccc(F)cc3F)ccc2c1-c1c(Cl)cccc1Cl`, the Potency result in test [1], in test [3] and in test [7] was “inactive” in each case. For the same molecule, the call in test [2] was inactive. Besides, the viability (% of control) in test [4] stood at 65.5%. In addition, in test [5], the viability, percent of control was 62.3%.

With `CC(C)(N)C(=O)N[C@H](COCc1ccccc1)C(=O)N1CCC2(CC1)CN(S(C)(=O)=O)c1ccccc12`, the Potency result in test [1], in test [3], in test [6] and in test [7] was “inactive” throughout. Moreover, the result in test [2] was inactive. Moreover, in test [4], the viability (% of control) was 48.1%. Moreover, the viability, percent of control in test [5] turned out to be 69.2%.

For the molecule `C[C@H](NC(=O)Cc1cc(F)cc(F)c1)C(=O)N[C@@H]1C(=O)N(C)c2ccccc2-c2ccccc21`, the Potency entry in test [1], in test [3] and in test [7] was “inactive” each time. In addition, the call in test [2] was inactive. In addition, in test [4], the viability (% of control) is 86.6%. The viability, percent of control in test [5] stood at 87.3%.

Regarding `CC(C)OC(=O)C1=CN(C(=O)c2ccc(F)c(F)c2)CC(C)(C)c2c1[nH]c1ccccc21`, the Potency result in test [1], in test [3] and in test [7] was “inactive” each time. For the same molecule, in test [2], the outcome was inactive. The viability (% of control) in test [4] came out at 9.41%. Further, the viability, percent of control in test [5] was 100%.

With `Cc1csc(NC(=O)c2sc3nc4c(c(C(F)(F)F)c3c2N)CCC4)n1`, the Potency result in test [1], in test [3] and in test [7] was “inactive” each time. In addition, in test [2], the outcome was inactive. Also, in test [4], the viability (% of control) amounted to 64.8%. Also, the viability, percent of control in test [5] amounted to 60.9%.

For the molecule `Cc1cc(-c2ccc(CC(=O)Nc3ccc(-c4cccnc4)cc3)cc2)ccn1`, the Potency result in test [1] and in test [3] was “inactive” each time. In test [2], the call was inactive. Moreover, in test [4], the viability (% of control) was 62.3%. The viability, percent of control in test [5] was 101%.

Take `CN([C@@H](Cc1ccc(OS(=O)(=O)c2cccc3cnccc23)cc1)C(=O)N1CCN(c2ccccc2)CC1)S(=O)(=O)c1cccc2cnccc12`: the Potency result in test [1], in test [3] and in test [7] was “inactive” throughout. In test [2], the outcome was inactive. The viability (% of control) in test [4] came out at 72.1%. The viability, percent of control in test [5] is 106%.

In the case of `CCC(=O)N[C@H]1CC[C@H](C(=O)N(C)c2ccc(-c3nc4ccccc4o3)cc2)C1`, the Potency result in test [1] and in test [3] was “inactive” throughout. Besides, the molecule was called inactive in test [2]. Further, the viability (% of control) in test [4] is 77.3%. In addition, in test [5], the viability, percent of control worked out at 74.7%.

With `CC[C@@H](C)[C@H](NC(=O)[C@H](CC1CCCCC1)NC(=O)c1ccno1)C(=O)N1CCC2(CCc3ccccc32)CC1`, the Potency entry in test [1], in test [3], in test [6] and in test [7] was “inactive” throughout. The molecule was classed as inactive in test [2]. Moreover, the viability (% of control) in test [4] came out at 62.6%. Also, the viability, percent of control in test [5] came out at 65.5%.

Take `CCN(c1ccccc1)c1cc(NC)[n+](C)c(C)n1`: the Potency result in test [1], in test [3] and in test [7] was “inactive” in each case. Also, the molecule was called inactive in test [2]. The viability (% of control) in test [4] worked out at 99.5%. In addition, in test [5], the viability, percent of control turned out to be 87.8%.

As to `O=c1[nH]c(-c2ccc(C(F)(F)F)cc2)nc2c1CSCC2`, the Potency result in test [1], in test [3], in test [6] and in test [7] was “inactive” in each case. The outcome in test [2] was inactive. In addition, the viability (% of control) in test [4] worked out at 82.1%. The viability, percent of control in test [5] came out at 105%.

Turning to `COc1cccc2cc(-c3nc(C4CCC(C(=O)O)CC4)n4ncnc(N)c34)[nH]c12` (stereo not given), the Potency entry in test [1] and in test [3] was “inactive” throughout. The molecule was called inactive in test [2]. Besides, in test [4], the viability (% of control) was 18.4%. In addition, in test [5], the viability, percent of control was determined as 58.5%.

The record behind these values is PubChem BioAssay (NCATS).
